Measured values as given in the supplement of paper PMC11732987, “Enantioselective OTUD7B fragment discovery through chemoproteomics screening and high-throughput optimisation” (Communications Chemistry, 2025).

Legend:
Test in all cases: log2 ratio of Biotin-Ahx-Ub-VS probe labelling (fragment/DMSO); higher = less target engagement (more negative = stronger competition), active = hit call of the paper (q ≤ 0.05, log2 ratio ≤ -1)
Conditions in all cases: compound concentration: 200 uM; treatment time: 3 h
USP34 = USP34 (UniProt Q70CQ2)
Sequence of USP34 (Q70CQ2 whole entry, the tested form may be a part): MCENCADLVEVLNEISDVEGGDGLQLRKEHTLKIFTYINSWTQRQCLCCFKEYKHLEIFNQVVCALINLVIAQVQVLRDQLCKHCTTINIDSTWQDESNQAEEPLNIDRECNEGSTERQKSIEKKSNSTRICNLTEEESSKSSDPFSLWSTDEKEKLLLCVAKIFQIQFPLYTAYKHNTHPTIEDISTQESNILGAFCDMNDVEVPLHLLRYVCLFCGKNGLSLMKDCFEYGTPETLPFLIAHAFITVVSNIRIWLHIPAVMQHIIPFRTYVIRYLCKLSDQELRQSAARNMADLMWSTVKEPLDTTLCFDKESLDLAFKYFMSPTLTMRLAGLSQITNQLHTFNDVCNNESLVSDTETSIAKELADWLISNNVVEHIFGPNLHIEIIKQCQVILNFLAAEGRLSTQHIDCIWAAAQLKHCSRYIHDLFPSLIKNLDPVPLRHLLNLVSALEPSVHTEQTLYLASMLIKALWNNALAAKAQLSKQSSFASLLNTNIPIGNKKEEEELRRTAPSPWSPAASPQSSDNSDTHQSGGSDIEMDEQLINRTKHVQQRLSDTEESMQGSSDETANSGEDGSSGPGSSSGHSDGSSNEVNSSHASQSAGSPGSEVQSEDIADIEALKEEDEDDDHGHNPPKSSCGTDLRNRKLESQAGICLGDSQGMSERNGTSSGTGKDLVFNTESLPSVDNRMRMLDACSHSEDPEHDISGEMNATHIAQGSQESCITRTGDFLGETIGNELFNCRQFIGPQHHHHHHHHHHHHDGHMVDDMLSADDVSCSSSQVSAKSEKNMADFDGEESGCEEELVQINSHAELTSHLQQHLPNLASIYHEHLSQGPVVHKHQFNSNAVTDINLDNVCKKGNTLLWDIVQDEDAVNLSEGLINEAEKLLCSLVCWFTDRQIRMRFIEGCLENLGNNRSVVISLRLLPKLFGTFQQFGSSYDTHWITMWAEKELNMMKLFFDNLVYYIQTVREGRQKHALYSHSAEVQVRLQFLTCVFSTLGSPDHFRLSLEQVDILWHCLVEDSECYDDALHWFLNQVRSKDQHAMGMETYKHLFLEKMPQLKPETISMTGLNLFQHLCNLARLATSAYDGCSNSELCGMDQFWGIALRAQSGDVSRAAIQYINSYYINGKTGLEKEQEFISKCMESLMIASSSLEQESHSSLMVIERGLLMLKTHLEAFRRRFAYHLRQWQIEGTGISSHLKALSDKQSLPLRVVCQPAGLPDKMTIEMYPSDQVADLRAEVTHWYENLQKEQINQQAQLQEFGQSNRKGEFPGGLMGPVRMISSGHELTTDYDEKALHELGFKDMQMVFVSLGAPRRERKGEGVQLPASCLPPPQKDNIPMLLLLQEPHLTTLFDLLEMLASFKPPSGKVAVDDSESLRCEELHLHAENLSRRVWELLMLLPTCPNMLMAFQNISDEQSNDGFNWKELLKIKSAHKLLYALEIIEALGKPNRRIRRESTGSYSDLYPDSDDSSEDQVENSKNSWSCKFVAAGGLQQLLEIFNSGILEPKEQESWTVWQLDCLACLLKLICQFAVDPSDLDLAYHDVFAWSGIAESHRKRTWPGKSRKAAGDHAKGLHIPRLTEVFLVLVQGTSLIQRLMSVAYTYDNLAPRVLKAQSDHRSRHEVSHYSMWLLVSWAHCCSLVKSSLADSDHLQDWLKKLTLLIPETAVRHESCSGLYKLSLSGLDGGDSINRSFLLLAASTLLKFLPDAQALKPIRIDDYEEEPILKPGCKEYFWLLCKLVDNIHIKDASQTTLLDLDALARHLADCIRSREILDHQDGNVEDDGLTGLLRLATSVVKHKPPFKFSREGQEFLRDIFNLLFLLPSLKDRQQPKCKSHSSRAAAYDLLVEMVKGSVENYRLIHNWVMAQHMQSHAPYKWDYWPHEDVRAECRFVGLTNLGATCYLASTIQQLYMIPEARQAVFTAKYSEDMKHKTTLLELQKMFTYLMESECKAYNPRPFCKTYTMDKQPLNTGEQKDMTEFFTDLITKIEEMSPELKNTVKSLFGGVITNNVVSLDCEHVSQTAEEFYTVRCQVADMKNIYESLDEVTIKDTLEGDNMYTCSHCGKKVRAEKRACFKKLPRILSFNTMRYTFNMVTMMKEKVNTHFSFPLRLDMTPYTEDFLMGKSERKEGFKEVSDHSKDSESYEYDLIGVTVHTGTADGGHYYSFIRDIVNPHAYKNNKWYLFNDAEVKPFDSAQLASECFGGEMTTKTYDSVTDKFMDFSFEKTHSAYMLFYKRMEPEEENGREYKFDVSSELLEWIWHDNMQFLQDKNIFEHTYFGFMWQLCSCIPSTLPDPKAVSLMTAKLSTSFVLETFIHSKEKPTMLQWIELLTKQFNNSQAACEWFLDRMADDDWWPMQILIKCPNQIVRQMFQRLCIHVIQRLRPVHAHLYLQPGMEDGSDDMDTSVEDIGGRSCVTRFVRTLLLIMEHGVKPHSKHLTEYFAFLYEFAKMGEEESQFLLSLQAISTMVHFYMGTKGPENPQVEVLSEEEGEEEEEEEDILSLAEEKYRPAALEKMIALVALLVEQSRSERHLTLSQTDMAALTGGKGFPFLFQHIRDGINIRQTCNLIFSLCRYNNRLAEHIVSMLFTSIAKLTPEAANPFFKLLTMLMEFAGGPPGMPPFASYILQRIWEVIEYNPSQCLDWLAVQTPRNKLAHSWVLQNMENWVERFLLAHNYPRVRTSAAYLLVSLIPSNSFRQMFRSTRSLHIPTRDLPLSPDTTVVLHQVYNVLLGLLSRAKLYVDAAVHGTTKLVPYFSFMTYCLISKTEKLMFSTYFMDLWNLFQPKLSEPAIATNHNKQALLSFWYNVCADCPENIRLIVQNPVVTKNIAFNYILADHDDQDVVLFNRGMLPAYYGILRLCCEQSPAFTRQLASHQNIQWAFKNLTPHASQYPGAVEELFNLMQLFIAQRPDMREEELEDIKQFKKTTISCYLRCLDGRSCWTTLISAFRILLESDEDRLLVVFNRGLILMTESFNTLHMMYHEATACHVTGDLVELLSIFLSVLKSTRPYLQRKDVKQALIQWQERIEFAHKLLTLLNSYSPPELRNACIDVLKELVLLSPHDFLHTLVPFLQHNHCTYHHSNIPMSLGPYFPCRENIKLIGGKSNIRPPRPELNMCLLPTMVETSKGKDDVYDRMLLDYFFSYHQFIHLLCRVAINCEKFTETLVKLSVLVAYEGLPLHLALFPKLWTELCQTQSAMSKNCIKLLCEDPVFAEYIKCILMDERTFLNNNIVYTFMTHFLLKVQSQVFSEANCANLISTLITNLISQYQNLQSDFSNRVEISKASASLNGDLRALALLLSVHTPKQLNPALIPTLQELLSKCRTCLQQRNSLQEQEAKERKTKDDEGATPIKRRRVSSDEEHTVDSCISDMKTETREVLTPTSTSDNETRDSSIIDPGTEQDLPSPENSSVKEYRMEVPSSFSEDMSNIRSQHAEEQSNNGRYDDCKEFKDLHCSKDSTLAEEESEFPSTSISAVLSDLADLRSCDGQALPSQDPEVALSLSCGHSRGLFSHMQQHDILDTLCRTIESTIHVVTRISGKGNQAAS
Method in brief: (§1)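 Average log2 ratios of fragment over vehicle were obtained by unpaired t-test from global-median-normalised Spectronaut label-free quantities. Proteins with ≥2 unique peptides were included. HEK293T lysate (495 µg per sample) was treated in triplicate with fragment at 200 µM or vehicle for 3 h, then with Biotin-Ahx-Ub-VS at 0.5 µM final for 1 h, and labelled DUBs were NeutrAvidin-enriched and run by diaPASEF LC-MS/MS.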

USP36 = target: T1, USP36 (UniProt Q9P275)
T1 sequence (whole entry): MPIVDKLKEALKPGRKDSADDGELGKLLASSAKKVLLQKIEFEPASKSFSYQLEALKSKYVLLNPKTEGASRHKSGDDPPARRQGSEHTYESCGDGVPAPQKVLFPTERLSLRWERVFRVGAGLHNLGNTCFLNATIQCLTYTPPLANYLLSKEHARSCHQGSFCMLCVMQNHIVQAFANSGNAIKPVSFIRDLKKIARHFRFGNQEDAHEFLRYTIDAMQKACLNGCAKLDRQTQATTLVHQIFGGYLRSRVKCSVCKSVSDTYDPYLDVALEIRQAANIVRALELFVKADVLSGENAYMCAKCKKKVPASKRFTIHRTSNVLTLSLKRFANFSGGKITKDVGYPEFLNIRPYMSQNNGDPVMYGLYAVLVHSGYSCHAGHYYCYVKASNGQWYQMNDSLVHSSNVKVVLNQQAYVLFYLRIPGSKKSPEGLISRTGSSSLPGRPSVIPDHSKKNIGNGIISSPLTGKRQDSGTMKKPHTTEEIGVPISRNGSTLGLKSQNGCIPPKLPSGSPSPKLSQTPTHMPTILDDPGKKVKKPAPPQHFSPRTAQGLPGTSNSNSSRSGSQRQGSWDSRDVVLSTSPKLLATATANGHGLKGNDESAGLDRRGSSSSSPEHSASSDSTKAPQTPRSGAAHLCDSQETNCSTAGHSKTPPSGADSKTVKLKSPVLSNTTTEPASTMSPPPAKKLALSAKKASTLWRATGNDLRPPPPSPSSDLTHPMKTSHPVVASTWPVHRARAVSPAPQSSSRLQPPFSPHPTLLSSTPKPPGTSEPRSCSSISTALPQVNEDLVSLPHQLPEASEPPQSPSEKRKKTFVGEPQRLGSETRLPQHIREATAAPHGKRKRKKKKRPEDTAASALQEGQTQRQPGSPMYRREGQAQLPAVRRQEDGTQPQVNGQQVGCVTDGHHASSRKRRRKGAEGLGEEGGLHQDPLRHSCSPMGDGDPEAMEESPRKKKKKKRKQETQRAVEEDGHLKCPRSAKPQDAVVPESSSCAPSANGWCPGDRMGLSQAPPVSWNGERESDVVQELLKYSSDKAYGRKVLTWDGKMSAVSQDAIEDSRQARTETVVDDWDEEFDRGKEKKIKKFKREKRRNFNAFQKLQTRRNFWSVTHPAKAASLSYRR
Method in brief: as §1

USP38 = target: T2, USP38 (UniProt Q8NB14)
T2 sequence (whole entry): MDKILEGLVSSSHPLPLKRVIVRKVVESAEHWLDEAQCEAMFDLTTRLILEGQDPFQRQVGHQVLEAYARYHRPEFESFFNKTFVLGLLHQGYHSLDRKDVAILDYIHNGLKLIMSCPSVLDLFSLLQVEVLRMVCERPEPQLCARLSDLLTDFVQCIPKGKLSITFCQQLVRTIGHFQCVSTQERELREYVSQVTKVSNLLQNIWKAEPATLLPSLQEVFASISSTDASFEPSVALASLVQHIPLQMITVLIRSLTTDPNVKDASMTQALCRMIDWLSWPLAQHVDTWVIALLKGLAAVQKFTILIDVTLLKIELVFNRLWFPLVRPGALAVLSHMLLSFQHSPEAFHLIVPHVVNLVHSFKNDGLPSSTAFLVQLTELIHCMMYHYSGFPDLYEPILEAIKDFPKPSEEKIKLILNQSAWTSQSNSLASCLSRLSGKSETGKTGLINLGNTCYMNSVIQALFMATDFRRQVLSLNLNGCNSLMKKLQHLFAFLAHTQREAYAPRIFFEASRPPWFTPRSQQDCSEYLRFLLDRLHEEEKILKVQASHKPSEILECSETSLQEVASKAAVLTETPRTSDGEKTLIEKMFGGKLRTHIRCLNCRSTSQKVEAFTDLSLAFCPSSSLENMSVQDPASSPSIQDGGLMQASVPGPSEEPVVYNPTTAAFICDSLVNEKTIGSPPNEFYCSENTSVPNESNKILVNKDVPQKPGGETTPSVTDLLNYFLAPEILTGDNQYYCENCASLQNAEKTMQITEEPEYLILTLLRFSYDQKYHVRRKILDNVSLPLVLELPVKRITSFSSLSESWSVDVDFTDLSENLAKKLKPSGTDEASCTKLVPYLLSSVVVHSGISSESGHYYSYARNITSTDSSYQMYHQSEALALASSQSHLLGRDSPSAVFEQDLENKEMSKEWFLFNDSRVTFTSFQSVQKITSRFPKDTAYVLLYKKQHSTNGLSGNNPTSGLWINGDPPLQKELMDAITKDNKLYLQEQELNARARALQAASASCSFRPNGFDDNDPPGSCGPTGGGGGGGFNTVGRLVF
Method in brief: as §1

USP39 = target: T3, USP39 (UniProt Q53GS9)
T3 sequence (whole entry): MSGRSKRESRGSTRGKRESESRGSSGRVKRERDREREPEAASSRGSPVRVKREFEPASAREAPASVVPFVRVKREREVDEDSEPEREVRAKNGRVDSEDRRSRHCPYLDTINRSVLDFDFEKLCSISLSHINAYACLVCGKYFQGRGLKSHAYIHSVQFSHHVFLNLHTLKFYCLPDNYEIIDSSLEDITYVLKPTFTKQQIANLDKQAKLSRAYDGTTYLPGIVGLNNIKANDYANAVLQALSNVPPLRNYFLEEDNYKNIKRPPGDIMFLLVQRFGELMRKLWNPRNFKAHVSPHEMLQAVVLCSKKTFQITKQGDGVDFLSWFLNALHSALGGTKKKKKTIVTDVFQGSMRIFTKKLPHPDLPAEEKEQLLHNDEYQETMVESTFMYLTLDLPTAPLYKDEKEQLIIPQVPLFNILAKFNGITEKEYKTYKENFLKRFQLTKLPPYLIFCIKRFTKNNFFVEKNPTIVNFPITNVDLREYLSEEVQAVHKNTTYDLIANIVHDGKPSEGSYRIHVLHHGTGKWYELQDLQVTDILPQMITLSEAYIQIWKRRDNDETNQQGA
Method in brief: as §1

USP4 = target: T4, USP4 (UniProt Q13107)
T4 sequence (whole entry): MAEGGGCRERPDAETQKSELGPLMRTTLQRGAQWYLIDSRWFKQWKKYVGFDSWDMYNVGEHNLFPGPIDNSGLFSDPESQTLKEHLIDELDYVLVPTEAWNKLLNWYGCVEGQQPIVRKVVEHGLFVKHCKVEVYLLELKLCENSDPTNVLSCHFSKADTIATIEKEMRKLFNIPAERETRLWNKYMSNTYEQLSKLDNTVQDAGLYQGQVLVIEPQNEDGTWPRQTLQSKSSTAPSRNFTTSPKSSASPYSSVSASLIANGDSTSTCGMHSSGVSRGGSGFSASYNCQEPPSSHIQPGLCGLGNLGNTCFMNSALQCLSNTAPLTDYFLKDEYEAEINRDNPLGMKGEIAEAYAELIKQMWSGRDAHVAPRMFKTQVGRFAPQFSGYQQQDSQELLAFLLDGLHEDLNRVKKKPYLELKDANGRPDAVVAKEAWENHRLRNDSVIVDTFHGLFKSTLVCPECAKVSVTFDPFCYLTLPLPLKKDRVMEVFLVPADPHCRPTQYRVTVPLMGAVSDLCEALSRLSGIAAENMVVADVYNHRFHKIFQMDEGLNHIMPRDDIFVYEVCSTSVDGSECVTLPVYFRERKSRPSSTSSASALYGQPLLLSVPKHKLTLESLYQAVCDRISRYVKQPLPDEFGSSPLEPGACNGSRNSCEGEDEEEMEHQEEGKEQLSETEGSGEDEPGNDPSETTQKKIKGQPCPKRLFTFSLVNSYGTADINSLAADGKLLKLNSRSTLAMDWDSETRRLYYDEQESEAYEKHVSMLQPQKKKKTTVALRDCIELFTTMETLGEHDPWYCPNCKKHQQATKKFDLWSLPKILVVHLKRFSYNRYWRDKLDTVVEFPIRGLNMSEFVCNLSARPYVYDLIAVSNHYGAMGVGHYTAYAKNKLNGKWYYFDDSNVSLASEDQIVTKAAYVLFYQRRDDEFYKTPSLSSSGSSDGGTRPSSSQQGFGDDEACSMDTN
Method in brief: as §1

Measured: log2 ratio of Biotin-Ahx-Ub-VS probe labelling

Cc1ccc(CC(CO)CNC(=O)CCl)cc1 (stereo not given)
inactive: USP34 -0.117 | USP36 -0.19 | USP38 -0.239 | USP39 -0.321 | USP4 -0.14
